Screening data: PubChem, National Center for Advancing Translational Sciences (NCATS)
TDP1 cell CPT – DT40-hTDP1 cell growth loss with CPT. hit rate 12% among 420,000. chicken DT40 Tdp1-/-;hTDP1 cells + 20 nM CPT, ATP luminescence, 48 h. Potency, µM (top dose mostly 46.2 µM), without a hit: at the top dose activity change, negative = growth inhibition, actives largely listed as inhibitors; further: potency means the concentration at half of the fitted maximal effect; nearly all actives have a fitted effect of over 55% in size
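Cell growth measured by CellTiter-Glo luminescence after a minimum 48 h, 37 C compound exposure with 20 nM CPT in Tdp1-knockout DT40 cells stably expressing hTDP1, seeded 400/well; qHTS titration format.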
DT40 TDP1 no CPT – qHTS for Inhibitors of human tyrosyl-DNA phosphodiesterase 1 (TDP1): qHTS in cells in absence of CPT. Potency, µM (series often up to 46.2 µM), for the others: at the highest dose activity change, negative = growth inhibition, usual class: inhibitors. DT40 Tdp1-/- hTDP1 cells, no CPT, ATP luminescence, 48 h. hit rate 15% among 420,000; further: potency means the concentration at half of the fitted maximal effect; nearly all actives have a fitted effect of over 55% in size
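Compound effects on proliferation are scored in DT40 Tdp1-/-;hTDP1 cells in the absence of CPT. ATP levels (CellTiter-Glo luminescence) are recorded after a ≥48 hr, 37 °C incubation.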
HT1080-NT tox – kills 2HG-producing HT-1080-NT fibrosarcoma cells; HT-1080-NT fibrosarcoma viability, CellTiter-Glo ATP luminescence, 48 h; Potency, µM (series often up to 46.1 µM), for the others: at the top dose activity, negative = less viability, hits mostly cytotoxic; hit rate 1.6% among 360,000; AID 686970;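 further: NT is the 2HG producing partner of a matched IDH1 knockdown line; potency means the concentration at half of the fitted maximal effect; 0% = DMSO-treated cells and -100% = media-only wells without cells; nearly all actives have a fitted effect of over 55% in size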
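HT-1080-NT; 750 cells/well; 5% FBS RPMI; 48 h compound, 37 degrees C; CellTiter-Glo luminescence; curve fitting and curve-class assignment.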
IL-1B inflam inh – blocks inflammasome-driven IL-1 beta release. hit rate 4.7% among 360,000. THP-1 LPS/ATP IL-1B secretion, AlphaLISA, 16 h; hits give low values. activity change, % at 57.5 µM. AID 743279; in the data active means activity change below about -50%; inconclusive means mostly about -30% to -49%
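THP-1 cells pretreated 1 hr with compounds (up to 57.5 uM final), then stimulated with LPS (250 ng/mL final) plus ATP (1.25 mM final); secreted IL-1B measured by AlphaLISA after 16 hr, decreased signal indicating inhibition.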
HT1080 IDH1KD tx – HT-1080 IDH1 knockdown cell toxicity (counter line) | hit rate 2% among 360,000 | HT-1080 IDH1 knockdown viability, ATP luminescence, 48 h | AID 686971 | Potency, µM (doses to about 46.1 µM), for inactives: at the top dose activity, negative = toxicity, actives largely listed as cytotoxic;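 further: potency means the concentration at half of the fitted maximal effect; 0% = DMSO wells and -100% = cell-free medium wells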
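IDH1KD HT-1080 cells, 750/well, RPMI + 5% FBS; compound pinned after 2 h settling; 48 h, 37 °C; CellTiter-Glo luminescence; % activity normalised to DMSO and no-cell wells; curves fitted, classed by r2 and efficacy.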
An asterisk follows results filed as active; i = inactive; ? = inconclusive; / = no result shown. A selection: hits, their analogues and other compounds. The true share with any hit is near 19%. Unless noted, the call rests on the fitted dose curve; in most records, active means well fitted curve in the direction sought with a large enough effect; inconclusive means small, poorly fitted or top-dose-only effect, or another doubt; inactive means no such curve, though single readings can be large; an effect the other way counts as inactive or inconclusive. Unless noted, on the % scale 0 is the no-effect control and ±100 the full control effect.

SMILES	TDP1 cell CPT	DT40 TDP1 no CPT	HT1080-NT tox	IL-1B inflam inh	HT1080 IDH1KD tx
O=C(NC1CCCC1)c1nc(-c2c(F)cccc2F)oc1-c1ccccc1	?	?	-8%	-4	-23%
COc1ccc(S(=O)(=O)N2CCCCC2)cc1NC(=O)c1cccc(S(=O)(=O)N2CCOCC2)c1	?	?	3%	0	6%
Cc1cccc(-n2c(N)c(C(=O)NCCN3CCOCC3)c3nc4ccccc4nc32)c1	?	18µM*	?	-64*	?
CCOc1ccc(-c2nnc(SCC(=O)N(CC)c3cccc(C)c3)o2)cc1	21µM*	10µM*	/	/	/
COc1ccccc1OCC(=O)NCC1CCCN(C(=O)c2ccccc2SC)C1 (centres undefined)	?	15µM*	10%	14	8%
Cc1cccc(-c2cc3c(nn2)-c2ccccc2C3=O)c1	?	?	3%	-20	0%
C#CCN(C[C@H]1[C@H](OC(=O)NC2CC2)[C@H](OC(=O)NC2CC2)C[C@@H](C(=O)OC)[C@H]1C(=O)OC)S(=O)(=O)c1ccc(C)cc1	-28%	?	13%	-25	4%
COc1ccccc1S(=O)(=O)N(C)C[C@H]1OCc2cnnn2CCCC(=O)N([C@H](C)CO)C[C@H]1C	-19%	-4%	0%	-13	9%
CC(=O)NCCn1c(SCc2ccccc2F)nc2ccccc2c1=O	16µM*	21µM*	-22%	8	-13%
CCN(CC)C(=O)c1cccc(-c2csc(C(O)c3cccc(OC)c3)n2)c1 (centres undefined)	23µM*	4.6µM*	?	-17	?
O=C(NCCc1ccccc1)c1ccc2nc(-c3ccco3)c(-c3ccco3)nc2c1	21µM*	18µM*	4%	?	-1%
CCOc1cccc2cc(C(N)=O)c(=N)oc12	-28%	-26%	8%	0	7%
CC(=O)N1CCOCC1c1cc(C(=O)Nc2ccccc2)no1 (centres undefined)	-4%	-6%	2%	3	0%
CCOc1cc(/C=N/O)ccc1OCc1ccc(F)cc1	?	?	-10%	0	-3%
Cc1[nH]c2ccccc2c1/C=N/NC(=O)c1cc(-c2ccccc2)n[nH]1	?	18µM*	15µM*	?	15µM*
COCCNC(=O)Cn1c(=O)oc2cc(S(=O)(=O)N3CC(C)CC(C)C3)ccc21 (centres undefined)	?	-1%	13%	-15	12%
CCOc1ccc(C(=O)NCC(=O)NCC(c2ccc(OC)cc2)N2CCOCC2)cc1OCC (centres undefined)	9%	7%	5%	-2	9%
C[C@@H]1CC=C[C@H]2[C@H]1C(=O)N(Cc1ccccc1)[C@H]2c1ccc(-c2ccoc2)cc1F	?	?	?	11	-18%
CCC(CC)C(=O)NCc1ccc(OC)cc1	-28%	-13%	-1%	-1	2%
COc1ccc(-c2nc3sc(CCNC(=O)Cc4ccc(F)cc4)c(C)n3n2)cc1	16µM*	16µM*	/	/	/
O=C(NCc1nc2ccccc2[nH]1)C1=C[C@@H](C2CCCCC2)C[C@@H](OCCCCO)O1	21µM*	15µM*	0%	-5	8%
CN(C)c1ccc(CNC(=O)C2CCN(S(=O)(=O)c3ccc4[nH]c(=O)ccc4c3)CC2)cc1	-13%	-11%	/	/	/
O=C(CSc1nnc2ccc(-c3ccc(Br)cc3)nn12)NCC1CCCO1 (centres undefined)	21µM*	?	-10%	?	-1%
O=[N+]([O-])c1ccc(O)c(/C=N/Nc2ccc(Cl)nn2)c1	1.2µM*	1.2µM*	?	58	0.21µM*
Cc1ccc(S(=O)(=O)NC(C)C(=O)N2CCOCCOCCOCCOCC2)cc1 (centres undefined)	11%	0%	19%	24	17%
SMILES	TDP1 cell CPT	DT40 TDP1 no CPT	HT1080-NT tox	IL-1B inflam inh	HT1080 IDH1KD tx
Cc1cc(N/N=C/c2ccccc2)nc(N2CCOCC2)n1	1%	-5%	0%	-23	-19%
CCCCc1ccc(NC(=S)N2CCN(C(=O)c3ccco3)CC2)cc1	8%	-29%	-4%	?	-3%
CC(C)OC(=O)CC1C(=O)NCCN1C(=O)COc1ccc(C(C)(C)C)cc1 (centres undefined)	6%	-17%	4%	13	-2%
COc1ccc(OCC(O)CN2CCc3ccccc3C2)cc1 (centres undefined)	-6%	3%	5%	-15	-2%
COc1ccc(/C=C/c2ccc3ccccc3n2)c(OC)c1	16µM*	11µM*	/	/	/
CCNC(=O)C1CCN(S(=O)(=O)c2ccc3c(c2)CCCN3C(C)=O)CC1	-3%	0%	/	/	/
CCN(CC(=O)NCc1ccc(Cl)cc1)C(=O)COc1cccc(Cl)c1	-18%	-26%	?	?	-16%
Cc1cc(CN2CCCC(C(=O)Nc3cccc(-n4cccn4)c3)C2)cc(C)c1O (centres undefined)	16µM*	?	-25%	0	?
CC(C)Cn1[nH]c2c3c(ccc2c1=O)C(=O)c1ccccc1C3=O	23µM*	16µM*	?	-7	-17%
CC(NC(=O)c1ccc(NC2=NC3CS(=O)(=O)CC3S2)cc1)c1ccccc1 (centres undefined)	-11%	2%	0%	-9	11%
CC(C)C12CN3CC(C(C)C)(CN(C1)C3c1ccc([N+](=O)[O-])o1)C2=O (centres undefined)	-13%	-7%	23%	18	22%
O=C(CSc1nnc(COc2cccc3cccnc23)o1)c1ccc(F)cc1	4.1µM*	4.1µM*	10µM*	-3	5µM*
COc1ccccc1CNS(=O)(=O)c1ccc2c(c1)NC(=O)CC(=O)N2	6%	-15%	/	/	/
Cc1ccc(-c2cccc(-c3cc(=O)oc4ccc(C(C)(C)C)cc34)c2)cc1	?	23µM*	2%	34	0%
COc1cc(OC)c2c(-c3cccc(-c4sccc4C(C)=O)c3)cc(=O)oc2c1	3.7µM*	4.1µM*	4.1µM*	27	3.7µM*
O=Nc1c(O)n(Cc2ccccc2)c2ccccc12	-3%	-1%	-21%	-2	-23%
CC(C)CC1Nc2ncnc(N3CCN(c4ccccn4)CC3)c2N(Cc2ccc(Br)cc2)C1=O (centres undefined)	?	?	1%	?	?
CCC(=O)N1CCCc2cc(S(=O)(=O)N3CCC(C(=O)Nc4ccc(C#N)cc4)CC3)ccc21	18µM*	?	/	/	/
COc1cc(/C=C/CN2CCC(C(=O)NC(c3ccc(F)cc3)c3ccc4ccccc4n3)CC2)ccc1OC(C)=O (centres undefined)	?	15µM*	16µM*	-62*	?
